Test results: PubChem BioAssay (NCI)
About 83,000 compounds went through this panel and 20% of them were active in at least one assay; those are over-represented in the sample as a whole.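 Each cell line was grown in a 96-well plate and treated with one concentration of compound for 48 hours. Values below 10 were considered active.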 The source made the active and inactive calls.

Experiments:
Test in all cases: NCI-60 one-dose screen, 48 h (100 = growth as untreated, 0 = no growth, -100 = all killed)
Conditions in all cases: 10 µM unless noted
NCI-H23 lung = system: NCI-H23 lung
NCI-H226 lung = system: NCI-H226 lung
NCI-H322M lung = system: NCI-H322M lung
HOP-62 NSCLC = system: HOP-62 NSCLC
NCI-H460 lung = system: NCI-H460 lung
HOP-92 NSCLC = system: HOP-92 NSCLC
NCI-H522 lung = system: NCI-H522 lung
A549/ATCC NSCLC = system: A549/ATCC NSCLC
786-0 renal = system: 786-0 renal
COLO 205 colon = system: COLO 205 colon
DU-145 prostate = system: DU-145 prostate
K-562 leukemia = system: K-562 leukemia
MALME-3M melanoma = system: MALME-3M melanoma
MDA-MB-231 breast = system: MDA-MB-231 breast
RXF 393 renal = system: RXF 393 renal
SF-268 CNS = system: SF-268 CNS
SF-295 CNS = system: SF-295 CNS
SF-539 CNS = system: SF-539 CNS
UACC-257 melanoma = system: UACC-257 melanoma

Measured: growth

CCOC(=O)c1c[nH]n2c(=S)ncnc12
inactive: NCI-H23 lung 97.4% | NCI-H226 lung 97.4% | NCI-H322M lung 110% | HOP-62 NSCLC 89.8% | NCI-H460 lung 115% | HOP-92 NSCLC 113% | NCI-H522 lung 96.8% | A549/ATCC NSCLC 106% | 786-0 renal 95.8% | COLO 205 colon 100% | DU-145 prostate 108% | K-562 leukemia 106% | MALME-3M melanoma 109% | MDA-MB-231 breast 109% | RXF 393 renal 113% | SF-268 CNS 98.5% | SF-295 CNS 109% | SF-539 CNS 105% | UACC-257 melanoma 102%

NNC(=O)c1ccc(C(=O)NN)cc1
inactive: NCI-H23 lung 101% | NCI-H226 lung 97.6% | NCI-H322M lung 102% | HOP-62 NSCLC 115% | NCI-H460 lung 104% | HOP-92 NSCLC 104% | NCI-H522 lung 101% | A549/ATCC NSCLC 100% | 786-0 renal 114% | COLO 205 colon 138% | DU-145 prostate 109% | K-562 leukemia 112% | MALME-3M melanoma 98% | MDA-MB-231 breast 117% | RXF 393 renal 111% | SF-268 CNS 106% | SF-295 CNS 106% | SF-539 CNS 115% | UACC-257 melanoma 94.6%

O=S(=O)(NCCCNc1nccc(-c2c(-c3cccc(F)c3)nc3occn23)n1)c1cccc2ccccc12
active: COLO 205 colon -18.1% | K-562 leukemia 4.01% | MDA-MB-231 breast -0.0227%
inactive: NCI-H23 lung 63.9% | NCI-H226 lung 36.3% | NCI-H322M lung 64.6% | HOP-62 NSCLC 74.4% | NCI-H460 lung 18.7% | HOP-92 NSCLC 63.9% | NCI-H522 lung 51.1% | A549/ATCC NSCLC 33.5% | 786-0 renal 46.5% | DU-145 prostate 41.4% | MALME-3M melanoma 31.1% | RXF 393 renal 47.9% | SF-268 CNS 36.6% | SF-295 CNS 52.8% | SF-539 CNS 61.8% | UACC-257 melanoma 58.3%

C1=C[C@H]2O[C@@H]1c1ccc3[nH]ccc3c12
inactive: NCI-H23 lung 96% | NCI-H226 lung 101% | NCI-H322M lung 110% | HOP-62 NSCLC 96.6% | NCI-H460 lung 102% | HOP-92 NSCLC 120% | NCI-H522 lung 41.7% | A549/ATCC NSCLC 89.4% | 786-0 renal 106% | COLO 205 colon 110% | DU-145 prostate 116% | K-562 leukemia 53.3% | MALME-3M melanoma 102% | MDA-MB-231 breast 93.4% | RXF 393 renal 92.5% | SF-268 CNS 104% | SF-295 CNS 103% | SF-539 CNS 107% | UACC-257 melanoma 91.6%

C#CCC(C(=O)OCC)C(=O)OCC
inactive: NCI-H23 lung 100% | NCI-H226 lung 98.5% | NCI-H322M lung 100% | HOP-62 NSCLC 102% | NCI-H460 lung 109% | HOP-92 NSCLC 108% | NCI-H522 lung 99.1% | A549/ATCC NSCLC 100% | 786-0 renal 107% | COLO 205 colon 105% | DU-145 prostate 101% | K-562 leukemia 102% | MALME-3M melanoma 110% | MDA-MB-231 breast 101% | RXF 393 renal 128% | SF-268 CNS 104% | SF-295 CNS 103% | SF-539 CNS 101% | UACC-257 melanoma 108%

COc1cc2c(cc1OCCCCCOc1ccc(-n3c(C)nc4ccccc4c3=O)cc1)N=C[C@@H]1CCCN1C2=O
inactive: UACC-257 melanoma 20%
active: NCI-H23 lung -20.1% | NCI-H226 lung 2.04% | NCI-H322M lung -31.2% | HOP-62 NSCLC -29% | NCI-H460 lung -31.2% | HOP-92 NSCLC -17.8% | NCI-H522 lung -33.5% | A549/ATCC NSCLC 7.25% | 786-0 renal -42.5% | COLO 205 colon -22.3% | DU-145 prostate -25.2% | K-562 leukemia -17.5% | MALME-3M melanoma -78.9% | MDA-MB-231 breast 2.33% | RXF 393 renal -73.9% | SF-268 CNS -5.47% | SF-295 CNS -8.19% | SF-539 CNS -63%

O=C(O)c1cccc(CN2CCN(c3cc4c(cc3F)c(=O)c(C(=O)O)cn4C3CC3)CC2)c1O
inactive: NCI-H23 lung 101% | NCI-H226 lung 106% | NCI-H322M lung 111% | HOP-62 NSCLC 105% | NCI-H460 lung 106% | HOP-92 NSCLC 97% | NCI-H522 lung 87.1% | A549/ATCC NSCLC 99.5% | 786-0 renal 102% | COLO 205 colon 103% | DU-145 prostate 112% | K-562 leukemia 102% | MALME-3M melanoma 96.3% | MDA-MB-231 breast 106% | RXF 393 renal 118% | SF-268 CNS 105% | SF-295 CNS 104% | SF-539 CNS 101% | UACC-257 melanoma 97.7%

O=C(CCNCc1ccccc1)c1ccccc1
inactive: NCI-H23 lung 106% | NCI-H226 lung 102% | NCI-H322M lung 110% | HOP-62 NSCLC 104% | NCI-H460 lung 110% | HOP-92 NSCLC 120% | NCI-H522 lung 101% | A549/ATCC NSCLC 101% | 786-0 renal 108% | COLO 205 colon 111% | DU-145 prostate 105% | K-562 leukemia 108% | MALME-3M melanoma 104% | MDA-MB-231 breast 121% | RXF 393 renal 116% | SF-268 CNS 108% | SF-295 CNS 90% | SF-539 CNS 98.1% | UACC-257 melanoma 102%
